Out of some 320,000 compounds screened, about 1,300 (0.41%) were called active. Another 3% or so got no clear call; they are omitted. The rule behind the calls is not given here. The list is a sample of the results. Potency and affinity values are given separately.

The assay is described as follows: growth inhibition of non-replicating M. tuberculosis (AID 488890).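 Note: plate controls were DMSO cells for no effect and high antibiotic wells for full effect.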 The following applies: Mycobacterium tuberculosis non-replicating, at 25 µM, stronger effect = higher value.
The term inhibition denotes the drop in the measured response relative to a control, in per cent. For the compound `Brc1ccccc1OCCNCc1ccccc1`, the inhibition was determined as 32.1%.

On to `Cc1ccc(C)c(OCCCNCc2ccccc2)c1`, for which the inhibition was 32.5%.

Regarding `CCc1sc(C(=O)Nc2ccc3c(c2)OCO3)cc1C`, the inhibition was found to be 61.2%.

Take `O=C(Nc1ccc2c(c1)OCO2)c1cccs1`: the inhibition turned out to be 21.2%.

`O=C(N/N=C/c1c(Nc2cccc(C(F)(F)F)c2)nc2ccccn2c1=O)c1ccccc1[N+](=O)[O-]`: the inhibition was -6.01%.

In the case of `CN(C)c1ccccc1C(=O)c1ccccc1N(C)C`, the inhibition was determined as 9.64%.

In the case of `O=[N+]([O-])c1ccccc1Oc1cnc2ccccc2n1`, the inhibition came to 46.2%.

For the compound `Oc1ccc(Cl)cc1C1=NNC(c2cc(Br)cc3c2OCOC3)C1` (stereo not drawn), the inhibition was 61.3%.

Consider `Oc1ccccc1C1CC(c2cccs2)=NC(c2ccc(Cl)cc2)N1` (stereo not drawn), for which the inhibition came out at 73.4%.

Regarding `COC(=O)C1=C(C(=O)OC)[C@@H]2N(Cc3ccccc3)c3ccccc3[C@@]23C[C@@H](C(=O)OC)N(C(=O)c2cccs2)C3=N1`, the inhibition stood at 21.8%.

`CC1CCc2c(C(=O)NCCCN3CCOCC3)csc2C1` (stereo not drawn): the inhibition is -0.86%.

On to `COc1cc(NS(=O)(=O)c2csc(C(N)=O)c2)cc(OC)c1`, for which the inhibition amounted to 2.46%.

As to `COc1ccc(C)c2sc(N(CCN(C)C)C(=O)c3ccc4ccccc4c3)nc12`, the inhibition was found to be 28.4%.

With `Cc1cccnc1NC(=O)COc1ccc2c(c1)CCC2`, the inhibition came to 70.6%.

`CCOc1ccc(NC(=O)COc2ccc3c(c2)CCC3)cc1OC`: the inhibition turned out to be 66.5%.

In the case of `Cc1cc(NC(=O)COC(=O)COc2ccc3c(c2)CCC3)no1`, the inhibition was found to be 10.3%.

For `CC(=O)Nc1ccc(NC(=O)COc2ccc3c(c2)CCC3)cc1`, the inhibition amounted to 79.7%.

As to `Cc1ccc(CNC(=O)COc2ccc3c(c2)CCC3)cc1`, the inhibition turned out to be 55.2%.

With `Cc1ccc(NC(=O)COc2ccc3oc4c(c3c2)CCCC4)nc1`, the inhibition turned out to be 57.5%.

For the compound `CC(C)C[C@@H](CSc1ccccc1)N1CCN(CCc2ccccc2)CCC1=O`, the inhibition amounted to 31%.

Turning to `Fc1cccc(Cl)c1/C=C/c1cnc2ccccc2n1`, the inhibition came out at 13.9%.

In the case of `COc1ccc(-c2noc(CN(C)CCC3CCCCO3)n2)cc1` (stereo not drawn), the inhibition was determined as 17.2%.

Turning to `COC(=O)C1=CN(c2ccc(OC)cc2)C=C(C(=O)OC)C1c1cccc(F)c1`, the inhibition amounted to 26.1%.

On to `COc1ccc(N2C(=O)CSC2c2cccc(F)c2)cc1` (stereo not drawn), for which the inhibition came out at 1.65%.

With `COc1ccccc1N(CC(=O)NCC1CCCO1)C(=O)CCC(=O)Nc1nccs1` (stereo not drawn), the inhibition was found to be 1.91%.

Consider `Cc1nc2ccccc2c(=O)n1-c1cc(F)ccc1F`, for which the inhibition worked out at 10.4%.

Turning to `Nc1ccccc1C(=O)c1ccccc1`, the inhibition is -8.33%.

On to `Nc1ccccc1C#Cc1ccccc1`, for which the inhibition came to 44.7%.

On to `COc1ccc(C(=O)Cn2c(NCCO)nc3ccccc32)cc1`, for which the inhibition was -8.13%.

As for `CCCCNC(=O)CCn1nc(-c2ccc(C)cc2)c2ccccc2c1=O`, the inhibition is 1.93%.

For the compound `Cc1cc(C(=O)N/N=C/c2ccc3ccccc3c2)n[nH]1`, the inhibition was -9.05%.

Turning to `Cc1cccc(Cn2ccc(NC(=O)c3cccnc3)n2)c1`, the inhibition is 31.2%.

`CCOC(=O)Cn1ccc(NC(=O)c2ccc3c(c2)OCO3)n1`: the inhibition is -2.16%.

The values above are taken from PubChem BioAssay AID488890 (Southern Research Specialized Biocontainment Screening …, 2010).
